From the supplement of paper PMC11732987, “Enantioselective OTUD7B fragment discovery through chemoproteomics screening and high-throughput optimisation” (Communications Chemistry, 2025)

Key:
Assay in all cases: log2 ratio of Biotin-Ahx-Ub-VS probe labelling (fragment/DMSO); higher = less target engagement (more negative = stronger competition), active = hit call of the paper (q ≤ 0.05, log2 ratio ≤ -1)
Conditions in all cases: compound concentration: 200 uM; treatment time: 3 h
USP34 = USP34 (UniProt Q70CQ2)
In short: (§1)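 The table lists average log2 ratios of fragment over vehicle, from an unpaired t-test on global-median-normalised Spectronaut label-free quantities. Proteins with ≥2 unique peptides were used. Samples were HEK293T lysate (495 µg) treated in triplicate with fragment at 200 µM or vehicle for 3 h, then with Biotin-Ahx-Ub-VS (0.5 µM final) for 1 h, with labelled DUBs NeutrAvidin-enriched and run by diaPASEF LC-MS/MS.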

USP36 = target: T1, USP36 (UniProt Q9P275)
T1 sequence (whole entry): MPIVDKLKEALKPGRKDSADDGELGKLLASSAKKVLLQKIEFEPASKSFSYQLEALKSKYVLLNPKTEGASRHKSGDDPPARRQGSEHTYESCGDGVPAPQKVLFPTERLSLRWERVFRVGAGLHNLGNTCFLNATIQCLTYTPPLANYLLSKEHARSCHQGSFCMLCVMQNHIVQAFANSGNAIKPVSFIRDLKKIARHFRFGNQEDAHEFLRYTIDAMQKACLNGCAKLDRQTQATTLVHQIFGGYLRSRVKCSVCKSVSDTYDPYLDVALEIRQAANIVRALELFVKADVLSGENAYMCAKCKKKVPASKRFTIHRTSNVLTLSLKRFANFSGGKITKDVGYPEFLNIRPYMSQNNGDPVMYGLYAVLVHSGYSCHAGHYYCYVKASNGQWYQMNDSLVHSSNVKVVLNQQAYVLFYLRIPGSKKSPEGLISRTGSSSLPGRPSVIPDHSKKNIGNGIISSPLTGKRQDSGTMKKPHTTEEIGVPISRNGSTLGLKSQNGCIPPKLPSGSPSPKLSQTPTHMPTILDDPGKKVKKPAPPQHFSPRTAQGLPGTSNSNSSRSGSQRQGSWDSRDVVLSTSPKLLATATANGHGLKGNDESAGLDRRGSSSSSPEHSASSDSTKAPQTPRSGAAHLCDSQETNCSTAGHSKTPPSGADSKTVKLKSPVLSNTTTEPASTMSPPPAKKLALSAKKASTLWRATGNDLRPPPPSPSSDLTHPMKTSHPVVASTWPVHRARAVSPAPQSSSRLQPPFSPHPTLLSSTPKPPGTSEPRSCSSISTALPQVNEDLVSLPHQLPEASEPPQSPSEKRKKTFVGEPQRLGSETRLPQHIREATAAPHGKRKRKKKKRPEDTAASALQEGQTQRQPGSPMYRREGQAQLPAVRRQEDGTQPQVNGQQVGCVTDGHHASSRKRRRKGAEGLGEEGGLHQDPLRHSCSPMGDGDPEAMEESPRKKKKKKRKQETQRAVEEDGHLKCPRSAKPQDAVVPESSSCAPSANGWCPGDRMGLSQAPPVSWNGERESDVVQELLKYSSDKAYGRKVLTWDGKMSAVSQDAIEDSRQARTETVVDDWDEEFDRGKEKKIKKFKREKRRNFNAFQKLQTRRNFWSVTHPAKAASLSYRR
In short: as §1

USP38 = target: T2, USP38 (UniProt Q8NB14)
T2 sequence (whole entry): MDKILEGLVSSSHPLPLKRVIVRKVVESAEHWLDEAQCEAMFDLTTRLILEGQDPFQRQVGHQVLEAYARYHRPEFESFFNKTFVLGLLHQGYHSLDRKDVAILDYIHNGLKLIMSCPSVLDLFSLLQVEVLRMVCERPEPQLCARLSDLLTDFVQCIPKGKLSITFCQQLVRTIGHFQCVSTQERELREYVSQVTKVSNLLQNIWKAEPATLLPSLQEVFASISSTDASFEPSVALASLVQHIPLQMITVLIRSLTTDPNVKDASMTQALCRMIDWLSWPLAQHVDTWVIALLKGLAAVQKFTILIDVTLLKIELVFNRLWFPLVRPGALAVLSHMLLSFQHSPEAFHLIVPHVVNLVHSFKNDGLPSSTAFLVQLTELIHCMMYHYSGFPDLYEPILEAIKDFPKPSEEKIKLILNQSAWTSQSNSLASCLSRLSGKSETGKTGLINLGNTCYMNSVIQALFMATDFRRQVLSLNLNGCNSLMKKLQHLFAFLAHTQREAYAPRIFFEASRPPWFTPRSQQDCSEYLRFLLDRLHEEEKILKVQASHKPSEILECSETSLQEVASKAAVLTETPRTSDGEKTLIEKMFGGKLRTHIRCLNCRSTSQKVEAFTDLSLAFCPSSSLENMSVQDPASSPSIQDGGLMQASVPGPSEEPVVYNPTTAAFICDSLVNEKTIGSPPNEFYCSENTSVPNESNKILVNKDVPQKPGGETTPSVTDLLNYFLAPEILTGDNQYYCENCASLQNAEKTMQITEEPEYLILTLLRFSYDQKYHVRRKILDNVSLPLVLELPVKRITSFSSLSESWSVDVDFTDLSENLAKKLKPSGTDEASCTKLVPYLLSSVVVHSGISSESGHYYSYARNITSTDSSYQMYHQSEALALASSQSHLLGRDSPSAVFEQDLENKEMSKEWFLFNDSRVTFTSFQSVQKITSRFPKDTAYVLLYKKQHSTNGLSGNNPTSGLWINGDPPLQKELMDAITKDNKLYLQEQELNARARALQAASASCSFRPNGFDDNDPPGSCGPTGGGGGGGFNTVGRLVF
In short: as §1

USP39 = target: T3, USP39 (UniProt Q53GS9)
T3 sequence (whole entry): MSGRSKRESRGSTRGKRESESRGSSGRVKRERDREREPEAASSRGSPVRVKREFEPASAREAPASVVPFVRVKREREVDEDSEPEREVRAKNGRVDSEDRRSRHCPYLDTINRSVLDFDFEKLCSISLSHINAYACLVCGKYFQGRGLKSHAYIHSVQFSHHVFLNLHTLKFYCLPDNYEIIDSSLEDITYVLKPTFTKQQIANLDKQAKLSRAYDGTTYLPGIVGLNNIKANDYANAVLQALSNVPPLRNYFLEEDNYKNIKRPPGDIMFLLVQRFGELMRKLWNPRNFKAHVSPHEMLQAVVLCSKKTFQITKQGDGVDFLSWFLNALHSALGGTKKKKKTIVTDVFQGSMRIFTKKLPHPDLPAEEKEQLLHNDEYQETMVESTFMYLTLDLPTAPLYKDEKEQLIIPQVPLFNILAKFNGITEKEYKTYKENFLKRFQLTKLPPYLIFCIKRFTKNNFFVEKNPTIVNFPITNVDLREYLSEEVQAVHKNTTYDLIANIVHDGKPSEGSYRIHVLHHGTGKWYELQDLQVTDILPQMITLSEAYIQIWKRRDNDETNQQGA
In short: as §1

USP4 = target: T4, USP4 (UniProt Q13107)
T4 sequence (whole entry): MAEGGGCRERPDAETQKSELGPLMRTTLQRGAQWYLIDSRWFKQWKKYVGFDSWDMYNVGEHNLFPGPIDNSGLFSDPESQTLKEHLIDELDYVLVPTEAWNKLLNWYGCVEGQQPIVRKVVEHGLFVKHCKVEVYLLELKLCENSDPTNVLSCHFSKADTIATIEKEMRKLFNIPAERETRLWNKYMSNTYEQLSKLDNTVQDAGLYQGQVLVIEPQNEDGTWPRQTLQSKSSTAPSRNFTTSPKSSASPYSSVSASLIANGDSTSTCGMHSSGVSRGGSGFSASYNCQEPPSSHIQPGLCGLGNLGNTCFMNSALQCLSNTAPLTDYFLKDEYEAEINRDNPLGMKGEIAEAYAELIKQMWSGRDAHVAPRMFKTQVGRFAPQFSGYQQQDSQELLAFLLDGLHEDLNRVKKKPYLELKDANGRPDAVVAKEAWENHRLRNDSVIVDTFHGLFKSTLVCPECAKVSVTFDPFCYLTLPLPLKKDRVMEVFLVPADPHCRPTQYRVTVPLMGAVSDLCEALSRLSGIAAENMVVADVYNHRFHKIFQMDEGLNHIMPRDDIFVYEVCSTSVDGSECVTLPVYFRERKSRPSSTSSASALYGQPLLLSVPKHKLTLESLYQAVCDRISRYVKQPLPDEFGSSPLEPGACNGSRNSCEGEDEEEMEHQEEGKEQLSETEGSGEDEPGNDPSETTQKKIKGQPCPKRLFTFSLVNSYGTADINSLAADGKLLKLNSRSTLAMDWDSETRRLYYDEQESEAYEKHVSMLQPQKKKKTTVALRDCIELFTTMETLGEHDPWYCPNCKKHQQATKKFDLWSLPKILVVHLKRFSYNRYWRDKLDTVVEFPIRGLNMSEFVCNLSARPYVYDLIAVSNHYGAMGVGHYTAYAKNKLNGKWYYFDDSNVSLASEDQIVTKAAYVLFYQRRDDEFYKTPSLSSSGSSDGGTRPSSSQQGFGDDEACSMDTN
In short: as §1

Measured: log2 ratio of Biotin-Ahx-Ub-VS probe labelling

Sequence of USP34 (Q70CQ2 whole entry, the tested form may be a part): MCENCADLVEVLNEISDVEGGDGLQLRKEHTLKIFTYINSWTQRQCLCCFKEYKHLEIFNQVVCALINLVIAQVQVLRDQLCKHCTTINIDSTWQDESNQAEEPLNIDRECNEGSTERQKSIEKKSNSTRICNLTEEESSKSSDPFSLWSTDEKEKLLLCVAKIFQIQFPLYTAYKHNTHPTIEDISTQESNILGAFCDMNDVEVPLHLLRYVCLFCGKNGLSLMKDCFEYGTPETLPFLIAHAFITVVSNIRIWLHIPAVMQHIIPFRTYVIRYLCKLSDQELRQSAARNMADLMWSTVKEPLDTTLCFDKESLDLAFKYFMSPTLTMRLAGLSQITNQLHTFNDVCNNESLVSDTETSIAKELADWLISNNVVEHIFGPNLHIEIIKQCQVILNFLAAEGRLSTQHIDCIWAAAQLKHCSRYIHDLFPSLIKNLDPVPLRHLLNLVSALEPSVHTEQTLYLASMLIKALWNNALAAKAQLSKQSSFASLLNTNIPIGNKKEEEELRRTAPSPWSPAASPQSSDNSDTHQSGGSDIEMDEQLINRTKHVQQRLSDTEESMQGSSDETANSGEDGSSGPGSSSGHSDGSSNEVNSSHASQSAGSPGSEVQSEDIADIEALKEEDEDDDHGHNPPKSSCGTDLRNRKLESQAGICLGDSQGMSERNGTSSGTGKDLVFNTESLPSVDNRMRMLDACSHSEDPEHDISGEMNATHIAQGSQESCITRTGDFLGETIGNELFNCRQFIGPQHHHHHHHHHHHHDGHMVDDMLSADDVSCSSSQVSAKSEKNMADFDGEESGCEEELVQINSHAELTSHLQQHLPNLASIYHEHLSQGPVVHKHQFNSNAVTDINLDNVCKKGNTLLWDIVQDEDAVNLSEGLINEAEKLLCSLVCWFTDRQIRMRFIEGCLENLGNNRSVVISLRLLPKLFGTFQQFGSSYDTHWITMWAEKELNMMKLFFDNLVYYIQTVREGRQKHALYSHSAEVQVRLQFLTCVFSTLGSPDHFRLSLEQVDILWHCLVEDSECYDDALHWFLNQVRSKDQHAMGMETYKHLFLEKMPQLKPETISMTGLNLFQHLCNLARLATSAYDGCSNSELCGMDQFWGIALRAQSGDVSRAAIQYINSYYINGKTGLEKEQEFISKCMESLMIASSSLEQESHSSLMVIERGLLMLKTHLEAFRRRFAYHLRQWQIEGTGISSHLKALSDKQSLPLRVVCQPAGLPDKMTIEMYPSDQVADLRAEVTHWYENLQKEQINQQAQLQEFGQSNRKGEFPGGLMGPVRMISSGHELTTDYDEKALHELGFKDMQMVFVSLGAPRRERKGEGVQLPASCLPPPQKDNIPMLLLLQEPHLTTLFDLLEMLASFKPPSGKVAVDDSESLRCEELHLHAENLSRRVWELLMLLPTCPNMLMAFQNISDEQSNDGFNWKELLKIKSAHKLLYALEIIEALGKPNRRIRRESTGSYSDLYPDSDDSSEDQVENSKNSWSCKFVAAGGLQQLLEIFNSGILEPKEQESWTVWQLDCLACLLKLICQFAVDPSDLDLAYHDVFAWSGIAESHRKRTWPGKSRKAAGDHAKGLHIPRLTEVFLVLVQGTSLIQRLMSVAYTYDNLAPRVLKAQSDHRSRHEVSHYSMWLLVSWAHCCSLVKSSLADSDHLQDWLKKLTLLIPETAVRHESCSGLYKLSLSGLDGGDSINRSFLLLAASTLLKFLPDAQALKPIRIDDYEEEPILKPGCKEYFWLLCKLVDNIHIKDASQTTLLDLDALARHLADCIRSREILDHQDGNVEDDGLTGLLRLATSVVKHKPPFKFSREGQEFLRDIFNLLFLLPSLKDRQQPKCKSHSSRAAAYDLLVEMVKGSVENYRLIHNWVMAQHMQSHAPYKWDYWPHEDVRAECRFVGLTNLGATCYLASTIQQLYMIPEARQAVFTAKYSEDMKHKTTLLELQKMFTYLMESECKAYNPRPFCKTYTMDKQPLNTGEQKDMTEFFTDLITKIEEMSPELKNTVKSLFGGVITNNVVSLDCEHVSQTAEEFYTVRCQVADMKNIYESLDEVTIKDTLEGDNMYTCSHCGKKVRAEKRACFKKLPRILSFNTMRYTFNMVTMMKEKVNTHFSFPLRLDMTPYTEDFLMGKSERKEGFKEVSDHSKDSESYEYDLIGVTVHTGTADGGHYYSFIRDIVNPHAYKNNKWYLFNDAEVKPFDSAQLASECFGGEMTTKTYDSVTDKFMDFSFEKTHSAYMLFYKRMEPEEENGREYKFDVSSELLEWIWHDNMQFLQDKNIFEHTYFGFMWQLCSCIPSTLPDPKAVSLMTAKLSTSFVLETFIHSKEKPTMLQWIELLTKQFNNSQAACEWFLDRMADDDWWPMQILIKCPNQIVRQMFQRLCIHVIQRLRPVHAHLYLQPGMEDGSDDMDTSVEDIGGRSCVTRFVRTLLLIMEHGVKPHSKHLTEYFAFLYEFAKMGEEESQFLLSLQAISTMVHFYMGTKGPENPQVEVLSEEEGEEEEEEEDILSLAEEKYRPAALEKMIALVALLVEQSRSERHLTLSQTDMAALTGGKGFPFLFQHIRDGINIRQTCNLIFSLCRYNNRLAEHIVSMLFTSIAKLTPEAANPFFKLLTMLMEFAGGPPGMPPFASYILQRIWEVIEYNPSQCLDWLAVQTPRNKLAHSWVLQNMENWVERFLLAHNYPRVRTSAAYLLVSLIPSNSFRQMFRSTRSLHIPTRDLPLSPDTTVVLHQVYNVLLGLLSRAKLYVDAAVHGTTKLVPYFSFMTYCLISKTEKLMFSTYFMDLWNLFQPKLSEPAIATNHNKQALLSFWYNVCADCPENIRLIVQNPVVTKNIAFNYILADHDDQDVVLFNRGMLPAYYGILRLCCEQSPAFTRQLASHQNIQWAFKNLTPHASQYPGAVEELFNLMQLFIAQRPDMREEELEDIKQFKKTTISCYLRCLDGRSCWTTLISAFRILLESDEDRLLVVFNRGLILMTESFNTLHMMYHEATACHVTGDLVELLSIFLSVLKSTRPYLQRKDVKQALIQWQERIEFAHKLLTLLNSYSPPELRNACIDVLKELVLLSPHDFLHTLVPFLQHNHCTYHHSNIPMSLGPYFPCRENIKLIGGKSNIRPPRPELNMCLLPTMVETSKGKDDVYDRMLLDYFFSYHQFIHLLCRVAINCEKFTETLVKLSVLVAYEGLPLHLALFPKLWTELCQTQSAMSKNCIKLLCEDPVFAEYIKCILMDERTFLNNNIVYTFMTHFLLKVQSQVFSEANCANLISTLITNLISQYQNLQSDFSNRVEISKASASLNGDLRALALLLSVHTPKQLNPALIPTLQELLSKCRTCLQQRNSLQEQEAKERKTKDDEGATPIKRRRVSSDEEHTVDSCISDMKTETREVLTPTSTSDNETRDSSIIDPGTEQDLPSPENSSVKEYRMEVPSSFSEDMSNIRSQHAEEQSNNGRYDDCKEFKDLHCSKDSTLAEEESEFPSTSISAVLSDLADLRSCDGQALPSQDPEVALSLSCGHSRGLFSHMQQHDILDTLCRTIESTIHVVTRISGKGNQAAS

C#Cc1cccc(NC(=O)CCl)c1
inactive: USP34 -0.135 | USP36 -0.00355 | USP38 -0.119 | USP39 0.046 | USP4 0.0482
